# Reference: PubChem BioAssay (NCI)
# The panel holds about 83,000 compounds, 20% with a hit somewhere; the sample as a whole holds those more often.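 48-hour exposure, single concentration, 96-well plates; percent growth endpoint where 0 means no net growth. Active: below 10.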 Activity calls are given as the source filed them.
# System: OVCAR-3 ovarian
# Assay: NCI-60 one-dose screen, 48 h (100 = growth as untreated, 0 = no growth, -100 = all killed)
# Conditions: 10 µM unless noted
row,Compound,growth
1,COCCOc1cc2ncnc(N3CCN(c4ncc(S(=O)(=O)N5CCCCC5)cn4)CC3)c2cc1OCCOC,114% (inactive)
2,COC(=O)[C@]1(C)CCC[C@]2(C)[C@H]3C[C@H]4C(C(C)C)=C[C@]3(CC[C@H]21)[C@@H]1C(=O)CC[C@H](OCCC#N)[C@@H]14,81.5% (inactive)
3,O=C(O)CCN1C(=O)/C(=C/C(Cl)=C/c2ccccc2)SC1=S,2.92% (active)
4,O=C(/C=C/c1cccc(Cl)c1)c1ccc(Nc2nc(Nc3ccc(F)cc3)nc(Nc3ccc(Cl)cc3)n2)cc1,130% (inactive)
5,CC(C)(Sc1cc(C(C)(C)C)c(O)c(C(C)(C)C)c1)Sc1cc(C(C)(C)C)c(OC(=O)CCCC(=O)O)c(C(C)(C)C)c1,44.2% (inactive)
6,Fc1cc2c(cc1Cl)N(c1ncnc3ccc(-c4ccc5n[nH]nc5c4)cc13)CC2,69% (inactive)
7,CCSC(SCC)c1ccc(Cl)cc1,113% (inactive)
8,O=C(Nc1nc2ccc(C(=O)N3CCN(/C=C/c4ccccc4)CC3)cc2s1)c1ccc(NCCc2ccccc2)c([N+](=O)[O-])c1,59.3% (inactive)
9,O=S(=O)(Nc1cc(F)cc(Cl)c1)c1ccc(-c2cnc(C3CC3)o2)cc1,10.2% (inactive)
10,COC(=O)c1c(C)nc(C)c2c1C(=O)C(Br)=C(NCc1ccccc1)C2=O,-12.7% (active)
11,COc1cc2c(c(OC)c1OC)CCC(c1cccc(C(=O)Nc3ccc(C#N)cc3)c1)O2 (stereo not given),65.6% (inactive)
12,O=C1c2ccccc2-c2c1c1c(=O)[nH]c3ccccc3c1n2Cc1ccccc1,77.2% (inactive)
13,O=C1c2c(c3c4ccccc4[nH]c3c3ccc4ccccc4c23)C(=O)N1CCN1CCNCC1,-47.5% (active)
14,CC(C)=CCCC(C)c1ccc(C)c2c1OCN(CCCCCO)C2 (stereo not given),99.7% (inactive)
15,COc1ccc(/C=N/NC(=O)c2ccc(-n3cc(-c4ccccc4)nn3)cc2)cc1OC,129% (inactive)
16,CCN(CC)S(=O)(=O)c1ccc(S(=O)(=O)N2CCC[C@@H](C(=O)N3CCN(c4nc(C(C)C)no4)CC3)C2)cc1,75.6% (inactive)
17,Cc1cc(N2CCN(CC(=O)Nc3ccc4c(ccn4C)c3)CC2)nc(N2CCCCCC2)n1,82.6% (inactive)
18,COc1ccc(Nc2ncc(Br)c(NCCCNC(=O)c3cccs3)n2)cc1,26.6% (inactive)
19,NC(=O)C(=O)c1ccccc1NC=O,110% (inactive)
20,N#Cc1ccc2c(c1)C(=O)c1c-2n(CCCN)c(=O)c2cc([N+](=O)[O-])ccc12,-96.4% (active)

row,Compound,growth
1,c1ccc(Cn2cc3c(c2)-c2oncc2CC3)cc1,-23.8% (active)
2,O=C(CSC(=S)n1cnnc1)NC(=O)c1ccccc1,96.7% (inactive)
3,O=C1/C(=C\c2ccc3nccnc3c2)SC(=S)N1CCc1ccc(O)cc1,101% (inactive)
4,COc1c(B(O)O)cccc1-c1nc2c(F)cc3[nH]ncc3c2c2c1CCCC2,-0.0178% (active)
5,COc1c(B(O)O)cccc1-c1cc(C)c2c(ccc3[nH]ncc32)n1,113% (inactive)
6,CSc1nnc(-c2cc3c([nH]c4ccccc43)c(-c3cccc(O)c3)n2)n1-c1ccccc1,-0.418% (active)
7,C=C1C(=O)O[C@H]2[C@H]1CC/C(Cn1cc(-c3ccccc3)nn1)=C\CC[C@@]1(C)O[C@@H]21,-84.3% (active)
8,C=C(CBr)[C@@H]1CC[C@]2(C(=O)O)CC[C@]3(C)[C@H](CC[C@@H]4[C@@]5(C)CCC(=O)C(C)(C)[C@@H]5CC[C@]43C)[C@@H]12,70.8% (inactive)
9,CCNCCNc1cc(C2CCCCC2)c(C#N)c2nc3ccccc3n12,-67.9% (active)
10,COc1cc2c(c(OC)c1OC)CCC(c1cccc(C(=O)Nc3cccc(Cl)c3)c1)O2 (stereo not given),85.3% (inactive)
11,CCCCCCCC[C@@H]1N[C@@H](C(=O)OC)Cc2c1[nH]c1ccccc21,101% (inactive)
12,CC(=O)Oc1ccc(/C(=C(\C)c2ccc(Cl)cc2)c2ccc(OCCN3CCCCC3)cc2)cc1,66.7% (inactive)
13,COc1ccc2cc1Oc1ccc(cc1)C[C@H]1c3c(cc4c(c3Oc3cc5c(cc3OC)CCN(C)[C@@H]5C2)OCO4)CCN1C,49.5% (inactive)
14,CC(=O)c1c(C)nc2ccccc2c1/C=C/c1ccc(F)cc1,92.9% (inactive)
15,CN(/C(N)=N/N=C/c1c2ccccc2cc2ccccc12)C1CCCCC1,58.8% (inactive)
16,CCOC(=O)n1ccn(C)c1=S,106% (inactive)
17,Cc1cn(-c2cc(NC(=O)c3cncc(C#Cc4cnc(N)c5ncccc45)c3)cc(C(F)(F)F)c2)cn1,92.1% (inactive)
18,O=C(Cn1cc(CSc2nc3ccccc3o2)nn1)Nc1ccc(F)cc1F,119% (inactive)
19,Cc1c2cnccc2c(C)c2c1c1cc(C#N)ccc1n2C,-7.57% (active)
20,CNC(=O)c1ccccc1Oc1nc(Nc2cc(OC)c(OC)c(OC)c2)ncc1Br,66% (inactive)
